Assay outcomes deposited in PubChem BioAssay by several laboratories.
YopH PTP inh: blocks Yersinia enterocolitica YopH tyrosine phosphatase | fluorescence Ex485/Em525 | inhibition, % (concentration not given with the values) | 0.16% of 140,000 active | AID 898; in the data active = inhibition above about 50%
RmlCD inh 1536: blocks M. tuberculosis RmlC and RmlD coupled enzymes; P9WH09+P9WH11; RmlC+RmlD coupled enzyme assay, percent inhibition; primary screen in compound mixtures; inhibition, % at 3.6 µM; 0.03% of 160,000 active; AID 1533; in the data active = inhibition mostly above about 34%, no sharp cut-off
Target sequence (P9WH09 whole entry, looked up): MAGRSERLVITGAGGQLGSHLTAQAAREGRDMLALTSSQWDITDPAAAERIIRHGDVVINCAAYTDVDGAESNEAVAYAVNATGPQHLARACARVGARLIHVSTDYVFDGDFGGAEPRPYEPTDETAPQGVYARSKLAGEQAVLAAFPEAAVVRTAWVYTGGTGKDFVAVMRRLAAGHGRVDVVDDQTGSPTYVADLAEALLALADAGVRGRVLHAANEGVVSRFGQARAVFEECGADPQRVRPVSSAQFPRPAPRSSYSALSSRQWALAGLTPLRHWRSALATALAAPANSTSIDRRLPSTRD
Target sequence (P9WH11 whole entry, looked up): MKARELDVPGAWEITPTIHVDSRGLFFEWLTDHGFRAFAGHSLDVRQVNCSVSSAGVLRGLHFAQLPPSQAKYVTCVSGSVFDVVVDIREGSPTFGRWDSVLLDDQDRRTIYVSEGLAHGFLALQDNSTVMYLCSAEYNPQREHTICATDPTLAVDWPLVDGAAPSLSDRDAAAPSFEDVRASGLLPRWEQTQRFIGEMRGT
* hit, by the source's call; · = no result shown. Many of the other results were omitted from the sample, so hits are more common in it than they were.

SMILES	YopH PTP inh	RmlCD inh 1536
O=C(NCC1CCCO1)c1cc(S(=O)(=O)N2CCCC2)c(Cl)cc1Cl (stereo not drawn)	·	-3
COc1cccc(-c2nc(CS(=O)(=O)CC(=O)N3CCN(C)CC3)c(C)o2)c1	-9	-11
S=c1[nH]nc(-c2ccccc2)n1/N=C/C=C/c1ccco1	51*	9
O=C1C(Nc2ccccc2)=C/C(=N/S(=O)(=O)c2cccs2)c2ccccc21	-13	5
CN(C)/C=N/c1ncc(-c2ncc(C(F)(F)F)cc2Cl)cn1	·	-6
CCn1c(C)nc2cc(C(=O)N/N=C(\C)c3ccc(OC)cc3O)ccc21	·	37*
Nc1oc2ccc(F)cc2c(=O)c1C=O	-43	10
CN(C)CCCC1(c2ccc(F)cc2)OCc2cc(C#N)ccc21 (stereo not drawn)	-18	0
CCC(=O)Nc1nonc1-c1nc2ccccc2n1CCC(C)C	57*	-6
COC(=O)/C(=C/Nc1cccc2ccccc12)[N+](=O)[O-]	-17	100*
COCCNC(=S)Nc1ccc2[nH]c(=O)[nH]c2c1	·	8
COC(=O)CSc1nnc(CNC(=O)c2cccc(C)c2)n1-c1ccccc1OC	76*	·
COCCCNC(=O)CC(NS(=O)(=O)c1ccc(F)cc1)c1ccc(OC)cc1 (stereo not drawn)	68*	-8
O=C(NC1(O)C(=O)c2ccccc2C1=O)c1ccccc1	102*	·
COc1ccc(C(NC(=O)C2CCCCC2)c2c(O)ccc3ccccc23)cc1 (stereo not drawn)	-7	-4
Cc1ccc(C(c2sc3nc(C)nn3c2O)N2CCOCC2)cc1 (stereo not drawn)	64*	-8
COc1cccc(CN2CCN(c3nc4nonc4nc3NC3CC3)CC2)c1	·	4
CCc1ccccc1NC(=S)N(CCN(C)C)Cc1cccs1	·	6
CC(=O)c1ccc(NC2=C(N3CCOCC3)C(=O)c3ccccc3C2=O)cc1	99*	2
CS(=O)(=O)N(CC(=O)NCCSc1ccccn1)c1cccc2ccccc12	-15	·
COc1ccc(CCNC(=O)CSc2nnc3ccccn23)cc1	·	-8
CC(=O)N(C)C1=C(O)c2ccccc2C(=O)C1=O	4	·
COCCCn1c(=O)/c(=C\c2ccc(OC(F)F)c(OC)c2)s/c1=C(/C#N)C(=O)NCCOC	·	66*
CCN1C(=O)N(c2cccc3ccccc23)C(C)=CC1(C)C	9	·
CCOC(=O)/C(N=Nc1ccc(F)cc1)=C(/O)c1ccc([N+](=O)[O-])cc1	62*	10
SMILES	YopH PTP inh	RmlCD inh 1536
O=c1[nH]c(Nc2ccccc2)cc2ccccc12	101*	-5
O=C1C(=O)N(Cc2ccccc2)C(=O)N1CCN1C(=O)c2ccccc2C1=O	·	-3
COc1ccc(NCc2ccc([N+](=O)[O-])s2)c(OC)c1	76*	-10
CN(C)c1ccc(-c2noc(C3CCN(S(=O)(=O)c4cccc(Cl)c4)CC3)n2)cc1	-32	-10
COc1ccc2cc(-c3cc(C(=O)OCC(=O)NC4CCS(=O)(=O)C4)c4ccccc4n3)ccc2c1 (stereo not drawn)	97*	-8
CCOc1cc(C)nc(NCCc2ccc(OC)c(OC)c2)n1	-7	-4
CCOc1cc(C(=S)N2CCOCC2)ccc1OC	12	·
COc1ccc(N2CCN(Cc3cc(=O)oc4cc(-c5ccccc5)c(O)cc34)CC2)cc1	0	·
Cc1ccc(C(=O)O)cc1N=Cc1cc(Br)cc(Br)c1O	-24	45*
[O-]/[N+](=C\c1cccc(Br)c1)c1ccccc1	·	-6
COc1ccc(NCc2ccc([N+](=O)[O-])s2)cc1	48	-9
N#CC1=C(N)OC2=C(C(=O)CCC2)[C@]12C(=O)N(CC(N)=O)c1ccccc12	-50	·
O=C(CCl)Nc1cccc(Oc2ccccc2)c1	·	7
Cc1ccc(S(=O)(=O)N(C)/N=C/C=C/c2ccccc2)cc1	-9	-7
CCOC(=O)N1CCN(c2cc(NCCC(=O)O)c3c4c(onc24)-c2ccccc2C3=O)CC1	87*	9
Nc1ccc2c(c1)C(=O)C(=O)c1ccccc1-2	101*	2
CN1CCN(/N=C/c2ccc(OCc3ccccc3)cc2)CC1	·	1
CCn1c(C)nc2cc(C(=O)N/N=C/c3ccc(OC)cc3)ccc21	·	4
CCc1ccc(S(=O)(=O)/N=C2/C=C(Sc3ncn[nH]3)C(=O)c3ccccc32)cc1	93*	-1
COc1cc(C(=O)N2CCC(n3c(C)nc4cc(F)ccc43)CC2)cc(OC)c1OC	-3	·
CCN1C(=C2C(=O)c3ccccc3C2=O)C=Cc2ccccc21	-3	-38
CC(=O)c1cc2c(cc1NS(=O)(=O)c1ccccc1F)OCO2	·	-14
CC(=O)N(C1=C(N2CCOCC2)C(=O)c2ccccc2C1=O)c1ccc(C(=O)O)cc1	·	-3
CC[n+]1c(C)cc(C)n1-c1ccccc1	·	11
Cc1sc2c(c1C)c(=O)nc1scc(C)n12	-8	·
SMILES	YopH PTP inh	RmlCD inh 1536
COC(=O)/C=C/c1oc2ccccc2c1C	·	3
CCCCn1c(N)c(NCCC(C)C)c(=O)[nH]c1=O	52*	-3
CCOc1ccc(-c2nc(CSCC(=O)NCc3ccco3)c(C)o2)cc1	-24	·
COc1ccc(NC2=C(NCCO)C(=O)c3ccccc3C2=O)cc1	78*	1
CCOc1ncccc1C(=O)OCc1c(F)cccc1Cl	·	6
CCOc1ccc(NC(=O)Nc2ccc3nsnc3c2)cc1	·	5
CSCCC(NC(=O)c1cccc([N+](=O)[O-])c1)C(=O)O (stereo not drawn)	-25	·
COc1c(OC2OC(C(=O)O)C(O)C(O)C2O)cc(O)c2c(=O)cc(-c3ccccc3)oc12 (stereo not drawn)	-48	·
COc1ccc2c(c1)CCc1c(C(=O)N3CCCCCC3)noc1-2	-39	46
CCOC(=O)/C(=C\c1cn(C)c2ccccc12)[N+](=O)[O-]	1	·
Cc1cccc(CSCc2ccc(C(=O)NCC3CCCO3)o2)c1 (stereo not drawn)	·	33
CCOc1ccc(C(=S)N2CCOCC2)cc1OC	50*	·
CCc1cc[n+](C2=C([O-])c3ccccc3C(=O)/C2=N\S(=O)(=O)c2cccs2)cc1	69*	4
Cn1cccc1C(=O)C(=O)Nc1cccc(Cl)c1Cl	10	1
O=C(NCCCn1ccnc1)c1cc2c(ccc3ccccc32)o1	·	5
CCCCOC(=O)C1=C(C)NC2(O)c3ccccc3C(=O)C12O (stereo not drawn)	67*	10
O=c1cc2oc3cc(O)c(O)cc3c(-c3ccccc3O)c-2cc1O	·	7
O=C(O)C1OC(Oc2cc3oc(-c4ccccc4)cc(=O)c3c(O)c2O)C(O)C(O)C1O (stereo not drawn)	53*	·
